Consider 57 compounds from ChEMBL document CHEMBL3988442, “University of Dundee, Small-Polar-MMV Screening Library” (2021).

Each structure is given as a SMILES string. Hit rate of the full screen: of about 65,000 compounds, about 65 (0.1%) showed an effect of 50% or more. The list comes from a sample in which strong results are over-represented; it also holds similar structures and randomly drawn compounds.

This assay deals with Tryptophan--tRNA ligase (Mycobacterium tuberculosis (strain ATCC 25618 / H37Rv)) (UniProt P9WFT3). The experiment in a line: Biochemical assay for Mt-TrpRS. In kind it is functional. Also on record: scale not given: direction of the effect not stated beside the values. The settings on record: 10 µM.
Chain of Tryptophan--tRNA ligase (Mycobacterium tuberculosis (strain ATCC 25618 / H37Rv)) (P9WFT3 whole entry): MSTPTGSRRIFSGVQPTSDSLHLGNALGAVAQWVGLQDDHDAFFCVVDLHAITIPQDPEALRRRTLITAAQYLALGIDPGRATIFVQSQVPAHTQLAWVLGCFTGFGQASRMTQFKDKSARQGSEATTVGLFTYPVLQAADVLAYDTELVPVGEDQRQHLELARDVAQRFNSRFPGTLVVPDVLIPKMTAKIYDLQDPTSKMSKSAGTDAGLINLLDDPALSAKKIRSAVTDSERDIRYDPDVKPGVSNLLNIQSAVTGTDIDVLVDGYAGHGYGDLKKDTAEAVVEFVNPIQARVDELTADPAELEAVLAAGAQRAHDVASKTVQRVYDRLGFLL
Regarding `CCCc1noc(CN2CCN(c3nccs3)CC2)n1`, the Percent Effect was 2.03%.

For `Cc1c(Cl)c(C(=O)NC(C)CN2CCOCC2)nn1C` (configuration not stated), the Percent Effect is -1.4%.

As to `NC(=O)c1nc(CN2CCOC(C(F)(F)F)C2)no1` (configuration not stated), the Percent Effect is -0.819%.

Take `Cc1ccccc1CNC(=O)N1C[C@H]2C[C@H](C(=O)N3CCCC3)[C@@H](C1)O2`: the Percent Effect came to -2.16%.

In the case of `CC(=O)N1CCC(C(=O)N2CCC2c2nc(-c3ccc(C)s3)no2)CC1` (configuration not stated), the Percent Effect turned out to be 56.7%.

Take `c1cnc(-c2nc(CN3CCCC(Cn4cncn4)C3)cs2)nc1` (configuration not stated): the Percent Effect stood at -1.17%.

With `COc1cccc(F)c1CN1CCC(c2nc(C)cc(C)n2)C1` (configuration not stated), the Percent Effect turned out to be 70.2%.

On to `O=C(c1ccnnc1)N1C[C@@H]2C[C@@H](c3nc(C4CC4)cs3)O[C@@H]2C1`, for which the Percent Effect worked out at 2.42%.

In the case of `NC[C@H]1CC[C@H](c2c(C(N)=O)sc3ccccc32)CC1`, the Percent Effect is -6.86%.

Take `c1ccc(CN2C[C@H]3CCC[C@@]3(COCC3CC3)C2)nc1`: the Percent Effect turned out to be -0.775%.

Turning to `Cc1nn(C)c(N(C)C)c1CNCCCNS(C)(=O)=O`, the Percent Effect is 24.1%.

With `Cn1ccnc1C(=O)N1C[C@@H]2CCN(c3cnccn3)C[C@@H]2C1`, the Percent Effect is 2.7%.

Consider `C[C@H]1C[C@H]2CN(C(=O)CC3CC3)CC[C@H]2O1`, for which the Percent Effect is 2.03%.

Consider `CCn1cnnc1CNC(=O)NC(C)c1cccs1` (configuration not stated), for which the Percent Effect stood at -0.56%.

With `CN(C)C(=O)c1cncnc1-c1ccc(CNC(=O)C2CC2)cc1`, the Percent Effect was 1.32%.

Take `Fc1cnc(N2CC[C@@H]3O[C@H](COCc4ccccn4)CC[C@@H]32)nc1`: the Percent Effect was -3.79%.

`c1cnc(N2CC[C@@H]3[C@@H]2CCN3Cc2cccs2)nc1`: the Percent Effect turned out to be -3.73%.

For the compound `COc1ccccc1C1(C(=O)NCCN2CCCCC2)CCOCC1`, the Percent Effect came out at 73.8%.

`N#Cc1ccsc1N1CCC(Sc2ccncc2)C1=O` (configuration not stated): the Percent Effect was 4.7%.

On to `O=C(NS(=O)(=O)c1cccnc1)C1CC(c2ccccc2)=NO1` (configuration not stated), for which the Percent Effect stood at 54.1%.

With `CS(=O)(=O)N1C[C@@H]2OCC(=O)N(CC3CCC3)[C@@H]2C1`, the Percent Effect came to -0.527%.

For the compound `CO[C@@H]1CC[C@H]2[C@H]1OCCN2CCOCc1ccccc1`, the Percent Effect worked out at -7.44%.

For `CC(C)(C)c1nc(CN2CCCC(Cn3cncn3)C2)cs1` (configuration not stated), the Percent Effect amounted to 3.52%.

Turning to `CCC(O)CN1CCN(C(=O)c2cc3ccccc3n2CC)CC1` (configuration not stated), the Percent Effect turned out to be 84.1%.

`CS(=O)(=O)N[C@H]1CN(C(=O)c2cscn2)[C@@H]2CCCO[C@H]12`: the Percent Effect was determined as 1.91%.

In the case of `COCCNC(=O)Cn1ccc2sc(C)cc2c1=O`, the Percent Effect was 0.44%.

As for `Cc1ncsc1C(=O)N(Cc1ccccc1)C1CC1`, the Percent Effect is -6.55%.

As to `NC(=O)CN1CCC(c2noc3cc(F)ccc23)CC1`, the Percent Effect was 76.4%.

`C=C1C(C)(C)[C@H]2CC[C@]1(C(=O)N1CCC(n3cc(CCO)nn3)CC1)C2`: the Percent Effect is 1.01%.

As to `CC(C)c1nc(CN2CCCC(Cn3cncn3)C2)cs1` (configuration not stated), the Percent Effect came to 61.3%.

Turning to `Cc1ncsc1C(=O)NC1CCN(CCC#N)CC1`, the Percent Effect is 57.5%.

Turning to `CC(=O)N1CC2(CCN(Cc3ccc(Cl)cc3)CC2)Cc2ccccc21`, the Percent Effect turned out to be -5.45%.

Consider `CCn1cc(S(=O)(=O)NC(CO)Cc2c[nH]c3ccccc23)cn1` (configuration not stated), for which the Percent Effect was -4.44%.

For `O=C(NC1CC(F)(F)C1)[C@]12COC[C@H]1CN(Cc1cccnc1)C2`, the Percent Effect is -2.86%.

`CCN(CC)S(=O)(=O)N1CCCC(c2ncc3c(n2)CCN(C)C3)C1` (configuration not stated): the Percent Effect is 50.2%.

As for `CNC(=O)c1nc(CN2CCOC(CCCC(C)C)C2)no1` (configuration not stated), the Percent Effect is 0.819%.

Consider `COc1ccc(CCc2nnc(NC(=O)C3CC34CCC4)s2)cc1OC` (configuration not stated), for which the Percent Effect was -2.9%.

Regarding `CCc1cnc(N2C[C@H]3C[C@H](C(=O)NC)[C@@H](C2)O3)nc1`, the Percent Effect was found to be -4.37%.

In the case of `c1ccc(Cn2cc(CNCC3CNc4ccnn4C3)cn2)cc1` (configuration not stated), the Percent Effect was 62.4%.

Take `Cc1ncsc1CN1C[C@@H]2COC[C@]2(C(=O)NCC2CC2)C1`: the Percent Effect was 0.881%.

Consider `Cc1ncsc1C(=O)NC1CCN(CCCC#N)CC1`, for which the Percent Effect was -4.15%.

With `O=C(C1CCC1)N1C[C@H]2CNC[C@H]2C1`, the Percent Effect came to 9.01%.

For the compound `COc1ccccc1CN1CCC(c2nccc(C)n2)C1` (configuration not stated), the Percent Effect was 22%.

As to `Cc1ccc(CN2CC(C(=O)NC(C)C)C3(CCOCC3)C2)s1` (configuration not stated), the Percent Effect is 0.402%.

With `Cn1cnnc1C1CCN(C(=O)CCCOc2ccccc2)CC1`, the Percent Effect stood at -0.13%.

As for `CCCN1CCCN(c2ccc(-n3ccc(C)n3)nn2)CC1`, the Percent Effect was -6%.

In the case of `O=C1CO[C@@H]2CN(S(=O)(=O)c3ccccc3)C[C@H]2N1CC1CC1`, the Percent Effect was 4.3%.

Turning to `CCCNCc1ccc(-c2ccnc3[nH]ccc23)cc1`, the Percent Effect is -1.02%.

Regarding `Cn1cc(CN2CC[C@H]3OCC[C@@H](C(=O)NCc4ccco4)[C@@H]3C2)cn1`, the Percent Effect came to 0.83%.

Turning to `CCN(CC)S(=O)(=O)N1CCCC1c1cccc(Nc2ncc(C)s2)n1` (configuration not stated), the Percent Effect was 1.88%.

As for `O=C([C@H]1CN(Cc2nccs2)C[C@H]2OCC[C@@H]12)N1CCCC1`, the Percent Effect was 4.93%.

On to `Cc1ccc(CN(C)C(=O)CN2CCCC(Cn3cncn3)C2)cc1` (configuration not stated), for which the Percent Effect came out at 11.8%.

On to `c1ccc(Cc2nnc(CN3CCCCC3Cn3cncn3)o2)cc1` (configuration not stated), for which the Percent Effect is -0.0684%.

On to `CN(C)c1ncccc1CNC(=O)N1CCCC1c1ccsc1` (configuration not stated), for which the Percent Effect was -2.64%.

With `Cc1cc(CN2CCN(C(=O)NCc3ccco3)CC2)no1`, the Percent Effect was 70.1%.

Consider `CCn1nnnc1-c1cccc(NCc2nc(C)ccc2O)c1`, for which the Percent Effect was -6.59%.

With `CN(Cc1ccco1)[C@@H]1CN(Cc2ccc(F)cc2)[C@@H]2CCCO[C@H]12`, the Percent Effect was -5.38%.
